# Laboratory results reported in the supplement of paper PMC11417369.
# Whole data set: some 25,000 sequences, median “ln(normalized median fluorescence intensity)” near 9.3, cut for the highest 2% near 10. The sample holds the highest values, similar sequences and a random draw of the others, so the mix is not that of the screen.
# System: PF3D7_0420300 AP2 domain 1 (GST-tagged)
# Test: gcPBM binding intensity (ln(normalized median fluorescence intensity)); higher = stronger DNA binding
# How it was run: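 GST-tagged P. falciparum DNA-binding domains, expressed in E. coli (about 25 μg on average), were applied for 1 h to an Agilent 4 × 180k array of primer-extended double-stranded 36-bp intergenic genomic probes plus negative controls. The binding buffer was 1× PBS with 1% milk, 0.2 mg/ml BSA, 0.5% salmon testes DNA and 0.03% Triton X-100. Bound protein was detected with Alexa488 anti-GST antibody and scanned at 488 nm. Binding intensity is the highest Masliner-normalised natural-log median intensity across replicate spots of either probe orientation.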
row,Sequence,gcPBM binding intensity (ln)
1,TACTTTTATATGAATACACACAGGAATATATATATG [CACACA_site3568],9.48
2,AAAAAAAAAAAACACACACACAAATACAAATGGTAA [CACACA_site1720],10.1
3,AATAAAGCAATAAATACACACATATTTATATTTATA [CACACA_site7390],9.56
4,AAAAAAAAAAAAAAATACAAGCACATTTATATAAGC [GTGCAC_negctrl_site695],9.46
5,CAAGCACCCAGACACACACACACACCCACACCCACA [CACACA_site369],10.2
6,GAAATATAATTTATTACACACATTTTAAAAAAATTC [CACACA_site1087],9.26
7,CATATAAAAATGTGCACACACACACCCATATATATT [CACACA_site1526],10.2
8,TATATAAAAAATTCAATACACACCATATATAAATAT [CACACA_site3987],9.66
9,AAAAAAAACAAATACACACGCACACCGAAAAAAAAA [CACACA_site803],10
10,TATAATCATAAATACACACACATATATATATATATA [CACACA_site5224],9.54
11,AATACAGACAGACACACACACAAAATAAAATACAAA [CACACA_site245],10.1
12,AAGGCAAACAAACACACACACATATATACATATATA [CACACA_site2122],9.98
13,TATAAATATACACCCACACACATATATAAATAAATA [CACACA_site7717],9.89
14,GCATATTTTATAATTTTACACACCATATAAAATAAT [CACACA_site8904],9.51
15,CATTATAAGAAACACACACACATATATATATATATA [CACACA_site1051],9.73
16,AAAGAAATAAGGTGCACACATATACAGATATATATA [CACACA_site4399],9.66
17,CATATAAATATATATACACACACACCGTAATACATA [CACACA_site9158],10.2
18,TAATAACTACAAAAAAAAAAGAAAAATAGAAAAAGG [CACACA_negctrl_site1102],9.55
19,TATATATGTAGACGTTGTACTTTTTTGTAAGTTTAA [XGTACX_site5638],9.13
20,GATAATTACGGACACACACACACACGCACAACTAAA [CACACA_site7254],10.3
21,AATGGCAAAATAGGCACACACACATATACAGATATA [CACACA_site4726],10.1
22,AAAAAAATTCTGACTTGTACATATAAAATTTACAAA [XGTACX_site4408],8.78
23,ATGTTGTACAAACACACACACAAAAAAAAAATAAAA [CACACA_site2406],9.89
24,TTAATTATATTATGCACACACAATTGGAAAAAAAAT [CACACA_site1958],9.64
25,ATATTAACTTTTATTACACACTCTCAACTTTTATTT [CACACA_site6176],9.72
